RPL19A-GFP yeast – RPL19A-GFP expression modulators in yeast, primary screen, cell-based, S. cerevisiae, multiplex flow cytometry, MLPCN; S. cerevisiae RPL19A-GFP strain, 3 h; stronger effect = lower value; actives 0.3% (n = 330,000); percent response vs DMSO, % at 10 µM;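 active = percent response vs DMSO below 50%; inconclusive = fewer than 70 events counted for the yeast strain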;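 also: median channel GFP fluorescence of the barcoded RPL19A-GFP strain; ratio of sample median GFP to plate DMSO average so 100% = DMSO; lower means less RPL19A-GFP as with rapamycin TOR inhibition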
AGP1 TOR yeast – modulators of AGP1-GFP expression in yeast TOR pathway, primary screen, cell-based, multiplex flow cytometry, S. cerevisiae, MLPCN library; 3 h; GFP as percent of DMSO wells; GFP response vs DMSO, % at 10 µM; actives 0.02% (n = 320,000); AID 2066, 2009;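 active = GFP response relative to DMSO above a set limit, near screen average plus 3 SD, cut at about 150% in these data; inconclusive = fewer than 70 cells counted for the yeast strain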;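 also: median GFP channel fluorescence of the gated AGP1 strain per well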
LAP4 TOR yeast – modulators of LAP4-GFP expression in yeast, primary screen, S. cerevisiae, multiplex flow cytometry, MLPCN library; actives 0.34% (n = 320,000); GFP response vs DMSO, % at 10 µM; AID 2023, 2009; 3 h; median GFP as percent of DMSO wells;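 active = GFP response vs DMSO above a set limit, about the screen mean plus 3 SD, cut at about 150% in these data; inconclusive = under 70 cell events counted for the yeast strain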
MEP2-GFP yeast – modulators of MEP2-GFP levels in yeast, primary screen, S. cerevisiae, multiplex flow cytometry, MLPCN library; S. cerevisiae MEP2-GFP strain, 3 h; 100% = DMSO control level; GFP response vs DMSO, % at 10 µM; actives 0.51% (n = 330,000); AID 2016, 2009;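 active = GFP response versus DMSO above a set limit, roughly screen mean plus 3 SD, cut at about 180% in these data; inconclusive = fewer than 70 cells counted for a yeast strain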;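 also: median GFP fluorescence of the barcode-gated MEP2-GFP cells per well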
VLA-4 inh – inhibition in human VLA-4 binding assay, primary screen, VLA-4 allosteric modulator project, MLPCN library, flow cytometry, VLA-4 expressing cells; Integrin alpha-4 (Homo sapiens), P13612; ligand binding flow cytometry; inhibition, % (about 7 µM as worked out from the volumes in the protocol); actives 0.2% (n = 330,000); AID 2557, 2010; in the data active = inhibition above about 50%
CIT2-GFP yeast – modulators of CIT2-GFP expression in yeast, primary screen, S. cerevisiae, GFP fusion, multiplex flow cytometry, MLPCN library. GFP response vs DMSO, % at 10 µM. S. cerevisiae CIT2-GFP strain, 3 h; 100 means same as DMSO wells. actives 0.065% (n = 320,000). AID 2029, 2009;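 active = GFP response relative to DMSO above a set limit, near the screen mean plus 3 SD, cut at about 150% in these data; inconclusive = Fewer than 70 cells measured for a yeast strain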;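 also: ratio of well median GFP fluorescence to mean of DMSO wells on the plate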
* hit, by the source's call; i = inactive; ? = inconclusive; / = no result shown; + = active, no number; [ ] = remark or other dose. Rows were chosen to be rich in hits. Some 1.1% of all compounds tested hit in one or more screens of this group.

SMILES	RPL19A-GFP yeast	AGP1 TOR yeast	LAP4 TOR yeast	MEP2-GFP yeast	VLA-4 inh	CIT2-GFP yeast
COc1cn(-c2ccccc2)nc1C(=O)NCc1ccc(C)cc1	102.2	84.9	87.9	103.8	1.0	100.7
O=C(CN1C(=O)c2cccc([N+](=O)[O-])c2C1=O)OCC(=O)N1CCCCC1	108.4	97.0	88.8	103.7	-8.4	99.3
CC(=O)c1ccc(N2CCN(S(=O)(=O)c3ccc4c(c3)CC(C)N4C(C)=O)CC2)cc1 (centres undefined)	37.5*	17.1	85.6	120.8	5.2	86.0
COc1ccc(N2CCN(C(=O)c3cn(Cc4ccccc4)nc3-c3cccnc3)CC2)cc1	93.9	98.1	92.4	89.7	2.0	93.3
O=C(Nc1cc(Cl)cc(Cl)c1)Nc1cnccn1	104.2	104.3	104.0	103.8	6.3	103.0
c1ccc(-c2onc(-c3ccco3)c2-c2ccc3[nH]ccc3c2)cc1	97.1	83.1	131.5	97.9	-10.4	87.5
CCC(c1nnnn1CCOC)N1CCN(Cc2ccccc2OC)CC1 (centres undefined)	/	?	84.3	260.1*[may fluoresce violet]	11.7	?
COc1ccc(NC(=O)N(C)C[C@@H]2Oc3ccc(NC(=O)NC(C)C)cc3CC(=O)N([C@H](C)CO)C[C@@H]2C)cc1	100.7	101.2	104.6	99.8	4.7	105.4
CCSc1nnc(NC(=O)CCNS(=O)(=O)c2ccccc2F)s1	104.2	102.8	97.8	114.1	6.8	104.0
COc1ccc(OCCN2CCOCC2)cc1	103.4	99.2	98.6	103.7	8.1	103.2
O=C(O)CC(=O)Nc1ccccc1	87.8	85.9	/	87.0	-0.6	81.7
Cc1cc(=O)oc2cc(OCC(=O)N3CCC(O)CC3)c(Cl)cc12	89.8	90.9	90.0	83.0	34.6	99.1
CCC(=O)Nc1ccc(S(=O)(=O)Nc2nccs2)cc1	97.3	93.3	93.4	99.5	-1.6	105.3
CCOCCCNC(=O)/C(C#N)=C/c1ccc([N+](=O)[O-])o1	126.4	80.0	488.2*	+	-51.7	102.6
CC[n+]1c(/C=C/C=C/N(C(C)=O)c2ccccc2)sc2ccccc21	105.2	147.7	272.7*	514.2*	i	395.3*
COc1ccc(NC(=O)CN2C(=O)NC(CC(C)C)C2=O)cc1S(=O)(=O)N1CCOCC1 (centres undefined)	100.0	99.3	98.5	97.4	-4.8	98.3
OCC(O)C1OC(Nc2ccc(Cl)cc2)C(O)C1O (centres undefined)	55.9	?	114.6	309.9*[may fluoresce violet]	-0.1	?
CNC(=O)COC(=O)c1ccc(Cl)c(S(N)(=O)=O)c1	108.7	111.8	110.4	110.8	1.9	113.7
CCN(CC)CCCNC(=O)c1cc(-c2ccccc2)c(N2CCCCC2)s1	102.3	110.0	104.4	104.6	11.0	111.7
Cc1[nH]c(C)c(S(=O)(=O)NCc2ccc(F)cc2)c1C(=O)N1CCCC1	47.1*[may fluoresce violet]	?	120.3	437.7*[may fluoresce violet]	29.6	?
CCC1C(=O)Nc2ccccc2N1C(=O)COc1ccccc1 (centres undefined)	93.6	115.7	104.1	105.7	-4.5	155.6*[may fluoresce green]
COC(=O)C1=C(C)NC(C)=C(C(=O)OC)C1c1ccc(-c2cccc([N+](=O)[O-])c2)o1	45.6*[may fluoresce violet]	18.7	83.4	203.3*[may fluoresce violet]	14.9	?
CCCCn1c(SCC(=O)Nc2sc3c(c2C(N)=O)CCC3)nnc1-c1ccccc1	15.7*[may fluoresce violet]	?	79.1	252.2*[may fluoresce violet]	-10.3	?
C=CC(n1cncn1)C(O)(c1ccccc1)c1ccccc1 (centres undefined)	99.2	86.1	103.5	87.6	14.1	100.3
COc1cc2cc(C(N)=O)c(N)nc2cc1OC	44.0*[may fluoresce violet]	?	97.4	215.6*[may fluoresce violet]	1.0	?
SMILES	RPL19A-GFP yeast	AGP1 TOR yeast	LAP4 TOR yeast	MEP2-GFP yeast	VLA-4 inh	CIT2-GFP yeast
COc1cc(/C=C/C(=O)O)ccc1O	89.2	89.4	90.4	96.2	-19.9	91.6
Cc1c(NC(=O)CN2CCN(c3ccccc3)CC2)c(=O)n(-c2ccccc2)n1C	90.2	/	103.1	94.0	9.9	103.2
O=C(CN1CCCC1)Nc1cc(C(F)(F)F)cc(C(F)(F)F)c1	90.0	130.9	151.5*	124.8	3.3	98.3
CN(C)c1ccc(N2C(=NC(=O)CC3CCCCC3)SC3CS(=O)(=O)CC32)cc1 (centres undefined)	104.1	106.3	94.6	103.4	22.3	104.3
O=C(Nc1nnc2n1CCS2)c1ccc(Br)o1	98.7	99.4	96.5	102.0	-1.1	105.2
O=C(NC1CCCCC1)c1ccccc1NC(=S)NC(=O)C1CC1	101.5	94.0	89.6	99.6	0.6	101.3
CN(CC(=O)Nc1ccc2c(c1)OCO2)S(=O)(=O)c1cccs1	44.7*[may fluoresce violet]	?	73.7	302.4*[may fluoresce violet]	-11.1	?
O=C(Cc1ccccn1)c1ccc(F)cc1	107.7	94.2	102.6	96.1	-3.6	95.5
Cc1ccc(N(C(=O)CNC(=O)c2ccco2)C(C(=O)NC2CCCC2)c2cccnc2)cc1C (centres undefined)	87.3	118.3	185.9*	194.8*	-1.0	97.5
O=C(O)c1ccc(NC(=O)C2C3CCC(O3)C2C(=O)O)cc1 (centres undefined)	104.1	91.6	94.7	100.7	-0.7	97.1
COc1ccccc1CNC(=O)CN(C)S(=O)(=O)c1ccc(Br)s1	21.3*[may fluoresce violet]	?	?	?	6.4	?
O=[N+]([O-])c1ccc(O)c(NC(=S)Nc2ccccc2)c1	89.8	21.5	77.6	312.6*[may fluoresce violet]	8.2	?
O=[N+]([O-])c1ccc(O)c(/C=N/n2cnc3ccccc32)c1	50.9	?	95.2	183.8*[may fluoresce violet]	1.1	?
CCOCCCN(C)C1CCN(C(=O)c2oc3ccccc3c2NC(=O)c2ccc(F)cc2)CC1	16.2*[may fluoresce violet]	?	66.4	168.5	-2.9	?
COc1cc(/C=C/C(=O)c2ccc([N+](=O)[O-])o2)ccc1O	70.2	32.4	231.8*[may fluoresce violet]	161.2	-140.4	?
Cc1ccc(NC(=S)N2CCCC2)cc1Cl	109.5	88.5	75.7	100.0	12.9	91.5
COC(=O)Nc1ccc(S(=O)(=O)N2CCCc3cccc(O)c32)cc1	92.1	89.4	92.4	88.3	-6.2	89.7
